The structures appear in SMILES notation. The whole screen tested about 290,000 compounds, of which about 2,700 (0.93%) were called active. This is one part of a sample in which actives are shown more often than they occur. No rule for the calls is given here.

The inhibition is the relative decrease from the control value, in per cent.

The experiment addresses Eukaryotic translation initiation factor 4H (Homo sapiens) (UniProt Q15056). The experiment can be described thus: human eIF4H binding inhibitors, primary screen, translation initiation inhibitor project, biochemical, uHTS, fluorescence polarization (AID 2012).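 Also: calls also rest on retests at 20 µM and on dose response follow-up.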 To be noted: eIF4H fluorescence polarization binding assay, stronger effect = higher value. (In fluorescence polarisation assays a small probe gives low polarisation when free and higher when bound to something large.)

Turning to `CCOC(=O)C1CCN(Cc2ccc(-c3ccccc3)cc2)CC1`, the inhibition (at 35 µM) was 3.6% (inactive). Take `COc1ccc(S(=O)(=O)N2CCOC2CNC(=O)C(=O)NCc2ccncc2)cc1C` (centres undefined): the inhibition (at 35 µM) was -2.1% (inactive).

As for `CC(C)CN(CC(C)C)C(=O)CN1c2cccc3cccc(c23)S1(=O)=O`, the inhibition (at 35 µM) is -14.9% (inactive). Consider `O=C(CNC(=O)C1COc2ccccc2O1)N/N=C/c1cc(Br)c(O)c(Br)c1` (centres undefined), for which, under “at 35 µM”, the inhibition was 7.4% (inactive). Consider `Cc1cc(C)c2nc(NC(=O)C3CCCO3)sc2c1` (centres undefined), for which, under “at 35 µM”, the inhibition was -3.8% (inactive).

With `Cn1c(N)cc(-c2ccc(F)cc2)c(C#N)c1=O`, the inhibition (at 35 µM) is -11% (active) and the inhibition (confirmation average, at 20 µM) amounted to 108%. For `CCOc1ccc(N(C)S(=O)(=O)c2cnc[nH]2)cc1`, the inhibition (at 35 µM) is -1% (inactive). In the case of `CCC(=O)N1CCCc2ccccc21`, the inhibition (at 35 µM) is 100% (active). Regarding `CN(C(=O)c1ccno1)c1nnc(-c2cccnc2)s1`, the inhibition (at 35 µM) was -2.8% (inactive).

In the case of `CCC1S/C(=N/N=C/c2ccco2)NC1=O` (centres undefined), for the setting “at 35 µM”, the inhibition was 9.4% (inactive). In the case of `COc1ccc(NS(=O)(=O)c2ccc(F)cc2F)cn1`, under “at 35 µM”, the inhibition is 65.2% (active). Regarding `COc1ccc(-c2noc(CNC(=O)C(C)Oc3ccccc3)n2)cc1` (centres undefined), the inhibition (at 35 µM) is -4.8% (inactive).

For `Cc1ccnc(NC(=O)CCNS(=O)(=O)c2ccc(C)c(C)c2)c1`, the inhibition (at 35 µM) was -10.9% (inactive). With `Cc1nn(Cc2ccccc2)c(C)c1NS(=O)(=O)c1ccccc1`, the inhibition (at 35 µM) is -5.2% (inactive).

In the case of `Cc1ccc(C(=O)c2coc3ccc(O)c(CN(C)C)c23)cc1`, the inhibition (at 35 µM) was -10.3% (inactive). Turning to `Cc1ccc(-c2csc(N(Cc3ccco3)C(=O)c3cccs3)n2)cc1`, the inhibition (at 35 µM) was -15.6% (inactive).

On to `COc1ccccc1C(=O)COC(=O)CNS(=O)(=O)c1ccc(NC(C)=O)cc1`, for which the inhibition (at 35 µM) was -9.9% (inactive). In the case of `CCC(C)Cn1c(O)cc2nn(-c3nc4ccccc4s3)c(=O)c-2c1C` (centres undefined), the inhibition (at 35 µM) is 89.6% (active).

Take `COc1cccc(S(=O)(=O)NCc2ccc(C(=O)NCc3ccccn3)cc2)c1`: for the setting “at 35 µM”, the inhibition is -1% (inactive).

Turning to `C=CCn1c(=S)[nH]c2scc(-c3ccco3)c2c1=O`, the inhibition (at 35 µM) was 94.1% (active). Regarding `Cc1ccc2sc(N(CCN(C)C)C(=O)/C=C/c3cccs3)nc2c1C`, the inhibition (at 35 µM) was -10.2% (inactive). As for `Cc1ccc(NC(=O)CSc2nn3c(=O)c(C)nnc3s2)cc1Cl`, where the note is “at 35 µM”, the inhibition was -27.5% (inactive). Consider `CCOC(=O)c1c(C)[nH]c2c1-c1ccccc1C(=O)C2=O`, for which, where the note is “at 35 µM”, the inhibition is -11% (inactive). For the compound `C=CCNC(=O)CSc1nc2scc(-c3ccco3)c2c(=O)n1CC=C`, the inhibition (at 35 µM) is 49.9% (inactive). `COc1ccc(CNC(=O)C(Cc2ccccc2)n2cccc2)cc1` (centres undefined): for the setting “at 35 µM”, the inhibition is 1.8% (inactive). For `Cc1ccc(C(=O)Oc2coc(CSc3nnc(NC(=O)c4cccs4)s3)cc2=O)cc1C`, the inhibition was 65.8% (active) (at 35 µM) and 85.6% (confirmation average, at 20 µM). Turning to `CCCc1ccc(OCCNC(=O)c2ccccc2Br)cc1`, the inhibition (at 35 µM) is 8.8% (inactive). Consider `COc1ccc(-c2nnn(CC(=O)N(CCO)C(C(=O)NC3CCCC3)c3ccc(F)cc3)n2)cc1` (centres undefined), for which the inhibition (at 35 µM) is -0.3% (inactive). Same read-out and setting: the result for `CCN(CC(=O)Nc1ccc(C)c(S(=O)(=O)N(C)C)c1)Cc1ccccc1` reads 6.5% (inactive). Same read-out and setting: the result for `CC(Cc1cccs1)N(Cc1ccc(Cl)cc1)C(=O)c1ccncc1` (centres undefined) reads -2% (inactive).

Regarding `O=C1N/C(=C/c2cccn2-c2ccccc2)C(=O)N1c1cccc(Cl)c1`, the inhibition (at 35 µM) was 2.6% (inactive). For the compound `COc1ccc(NC(=O)CN(C)C(=O)CNC(=O)C2CCCCC2)cc1`, the inhibition (at 35 µM) is -4% (inactive). In the case of `C=CCN1C(=O)C2(OCCCO2)c2cccc(Cl)c21`, the inhibition (at 35 µM) is 0.1% (inactive). In the case of `Cc1cc(CN(C)C(=O)c2cc(COc3ccc(C)c(C)c3)on2)n[nH]1`, where the note is “at 35 µM”, the inhibition is -4.1% (inactive). Turning to `Cc1ccccc1C(=O)N1CCC(C(=O)Oc2ccc(C#N)cc2)CC1`, the inhibition (at 35 µM) is -15.9% (inactive). The same measure, in the same setting: as for `COc1ccc(-c2nc3n(c(=O)c2C#N)CCS3)c(OC)c1`, the figure is 5.3% (inactive); as for `COc1ccc(CC(=O)N/N=C(\C)c2ccccn2)cc1`, 7.3% (inactive); as for `CCC(C(=O)NC1CCCC1)N(C(=O)Cn1nnc(-c2ccc(C)o2)n1)c1ccc(OC)c(OC)c1` (centres undefined), 5.7% (inactive). As for `O=C(OCc1ccc(-c2ccccc2)cc1)c1cccc(O)c1`, the inhibition (at 35 µM) is -0.5% (inactive). As to `O=[N+]([O-])c1cc([N+](=O)[O-])c(Oc2cc(F)cc(F)c2F)cc1NN1CCCCC1`, where the note is “at 35 µM”, the inhibition was 0.2% (inactive). With `C=CCOc1cccc(CNCc2cccnc2)c1`, the inhibition (at 35 µM) was 10.5% (inactive). As to `COc1ccc(OC)c(-n2nnnc2SCC(=O)Nc2cc(C)ccc2OC)c1`, the inhibition (at 35 µM) was 0% (inactive). The same measure, in the same setting: the result for `CN(C)S(=O)(=O)c1ccc(N/C=C(\[N+](=O)[O-])S(=O)(=O)c2ccccc2)cc1` reads -0.3% (inactive); that for `N#CC1=C(N)Oc2c(sc3ccccc23)C1c1ccco1` (centres undefined), 74% (active). Consider `NS(=O)(=O)c1ccc(NC(=O)COC(=O)c2ccco2)cc1`, for which the inhibition (at 35 µM) is -10.4% (active) and the inhibition (confirmation average, at 20 µM) was 80.1%.

`O=c1c2ccccc2ncn1/N=C/c1ccccc1`: the inhibition (at 35 µM) is 4.2% (inactive). Take `O=C(CN1C(=O)c2cccnc2Oc2ccc(Cl)cc21)Nc1ccc(F)cc1`: the inhibition (at 35 µM) was -8.2% (inactive). Regarding `CCCc1ccc(OCC(O)CN2CCN(CCO)CC2)cc1` (centres undefined), the inhibition (at 35 µM) is -2.4% (inactive). Still for that read-out and setting: the result for `O=C(CSc1ccc(-c2ccccn2)nn1)Nc1ccccc1` reads -8.7% (inactive). For `O=C(CCc1nnc2ccc(NCc3ccco3)nn12)Nc1cc(F)ccc1F`, the inhibition runs as follows: (at 35 µM) 75.2% (active); (confirmation average, at 20 µM) 75.7%.

For the origin of these results see PubChem BioAssay AID2012 (Sanford-Burnham Center for Chemical Genomics, 2009).
